Assay outcomes as filed in PubChem.
This is a sample that favours compounds with a hit; in the whole collection about 8.1% have one here.
PINK1 modulator = modulators of PINK1 expression. PINK1 immunofluorescence, high-content cytometry, 24 h. 410,000 tested, 0.2% active. Potency, µM (top dose mostly 76.6 µM), inactives show top-dose activation (PINK1 increase), hits mostly activators; active = well fitted activation curve with a large enough effect; inconclusive = small, poorly fitted or top-dose-only effect; cell line not stated here; note: % of control where 0% means no effect; nearly all actives have a fitted effect of over 65% in size
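Measures PINK1 amount and localization on or inside mitochondria by immunofluorescence. Stable cells get compounds at 5 concentrations for 24 hours before fixation and staining; CCCP controls included.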
VP16 counter = counter-screen for ROR gamma inhibitors: Gal4-VP16 reporter; Drosophila S2 Gal4-VP16 UAS-luciferase, luminescence, 20 h; Potency, µM (doses to about 53.6 µM), without a hit: at the highest dose activity, negative = inhibition, hits mostly inhibitors; 310,000 tested, 3.5% active; AID 2546;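 note: Gal4-VP16 expression switched on by copper sulfate through the metallothionein promoter; % is set by controls: 0 for no effect and ±100 for the full control effect; nearly all actives have a fitted effect of over 50% in size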
Sfp inh = inhibitors of Bacillus subtilis Sfp phosphopantetheinyl transferase | Biochemical Sfp PPTase activity, qHTS | Q9F4F7 | 310,000 tested, 3.5% active | Potency, µM, for the others: largest response in the series, negative = inhibition, hits mostly inhibitors;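 note: the enzyme is Sfp with the accession as filed and its product quenches rhodamine fluorescence; 0% = enzyme reaction without inhibitor and -100% = no enzyme wells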
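Fluorescence-quenching assay with 15 nM Sfp, 5 uM rhodamine-CoA and 12.5 uM BHQ-2-labelled ybbR peptide in pH 7.6 Hepes/MgCl2 buffer. Enzyme was pre-incubated with compound for 15 min at room temperature. Rate was taken from the 30-min fluorescence change (525/598 nm).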
RORgamma inh = blocks mouse ROR gamma transcriptional activity; Drosophila S2 Gal4-RORgamma UAS-luciferase reporter, 20 h; Potency, µM (titrated, usually from 53.6 µM), for the others: top-dose activity change, negative = inhibition, usual class: inhibitors; P51450; AID 2551; 310,000 tested, 5.4% active; note: % is set by controls: 0 for no effect and ±100 for the full control effect; nearly all actives have a fitted effect of over 60% in size
Target sequence (P51450 whole entry, looked up, the tested form may be a part): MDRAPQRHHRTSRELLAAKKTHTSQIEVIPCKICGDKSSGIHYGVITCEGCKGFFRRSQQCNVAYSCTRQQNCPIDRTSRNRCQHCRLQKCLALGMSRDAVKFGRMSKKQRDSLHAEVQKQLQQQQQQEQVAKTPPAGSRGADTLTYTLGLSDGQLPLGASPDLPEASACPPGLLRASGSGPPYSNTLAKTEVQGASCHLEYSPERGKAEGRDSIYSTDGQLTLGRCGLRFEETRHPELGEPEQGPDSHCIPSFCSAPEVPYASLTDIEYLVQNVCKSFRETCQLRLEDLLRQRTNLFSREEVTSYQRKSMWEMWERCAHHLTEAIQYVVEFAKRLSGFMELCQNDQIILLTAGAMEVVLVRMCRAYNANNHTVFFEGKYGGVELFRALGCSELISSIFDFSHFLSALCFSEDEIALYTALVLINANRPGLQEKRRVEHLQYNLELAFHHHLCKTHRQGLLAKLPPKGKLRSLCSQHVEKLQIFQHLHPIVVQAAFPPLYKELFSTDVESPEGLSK
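Read-out: Photinus luciferase luminescence; inhibitors lower reporter signal. Insect Schneider cells with Gal4-ROR gamma fusion under metallothionein promoter, UAS reporter; 700 uM final copper sulfate induction, 20 hr, ambient temperature.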
Epigenetic derep = epigenetic control regulation, reporter derepression; murine LDR cells, GFP reporter derepression, 30 h; Potency, µM (series often up to 53.9 µM), for the others: at the highest dose GFP activation, most hits filed as activators; 280,000 tested, 0.2% active; AID 1865; note: % of control where 0% means no effect; nearly all actives have a fitted effect of over 60% in size
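GFP-positive cell count by laser-scanning cytometry (objects 20–120 um) after 30 h, 37 C compound exposure of murine LDR cells; reporter is CMV-GFP integrated at a silenced locus, inducible by HDAC or DNMT inhibitors.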
ClpP mod = qHTS Assay for Activators of ClpP; purified B. subtilis ClpP, FRET peptide cleavage, 20 min; Potency, µM (titrated, usually from 57.5 µM), for the others: at the top dose activity change, negative = active; 340,000 tested, 1.9% active; ATP-dependent Clp protease proteolytic subunit (Bacillus subtilis (strain 168)), P80244; active = well fitted falling curve with a large enough effect; inconclusive = small, poorly fitted or top-dose-only effect; inactive = no such curve, though single readings can be large or run the other way; note: the source files actives as falling curves though it sought activators and does not explain the sign; nearly all actives have a fitted effect of over 65% in size
Target sequence (P80244 whole entry, looked up): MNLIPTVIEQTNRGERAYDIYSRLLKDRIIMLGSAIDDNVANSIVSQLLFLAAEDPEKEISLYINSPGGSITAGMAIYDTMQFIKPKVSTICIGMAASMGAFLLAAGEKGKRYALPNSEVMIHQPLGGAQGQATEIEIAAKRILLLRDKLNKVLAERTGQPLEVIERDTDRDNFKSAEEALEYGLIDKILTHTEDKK
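ClpP 10 microg/mL final, pH 8 Tris/KCl buffer with BSA, glycerol, Tween-20; compound pinned in; FRET-FV substrate; RT 20 min; Ex320/Em430; ΔFRET vs ADEP 5.8 microM, DMSO, no enzyme.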
* hit, by the source's call; ? = inconclusive; . = no result shown; ! = a repeat was not active; [ ] = another dose, or the depositor's remark. Unless noted, calls come from the whole dose curve; as a rule, active = well fitted curve in the direction sought with a large enough effect; inconclusive = small, poorly fitted or top-dose-only effect, or another doubt; inactive = no such curve, though single readings can be large; an effect the other way counts as inactive or inconclusive. Potency is the fitted concentration of half-maximal effect.

SMILES	PINK1 modulator	VP16 counter	Sfp inh	RORgamma inh	Epigenetic derep	ClpP mod
COc1ccc2oc(C(=O)OCC(=O)N3CCCC(C)C3)c(C)c2c1 (stereo not drawn)	-4.6%	.	.	.	.	14.1µM*
Cc1cc(OCC(=O)NNC(=S)NC(=O)c2cccs2)ccc1Cl	3.3%	?	13.6%	7.94µM*	.	0.1%
CCC(=O)Nc1ccc(-c2ccc(N3CCC(C)CC3)nn2)cc1	0.5%	?	0.3%	3.55µM*	.	-2.6%
CN1CCN(NC(=O)CN2C(=O)/C(=C/c3ccccc3F)SC2=S)CC1	.	5.2%	-28.5%	0.224µM*	0.0%	.
Cn1c(-c2cc(Br)ccc2O)n[nH]c1=S	.	?	11.1%	?	-2.1%	-4.4%
CC(=O)c1ccc(OCC(O)CN2CCN(S(=O)(=O)c3c(C)cc(C)cc3C)CC2)cc1 (stereo not drawn)	0.1%	-5.0%	-28.5%	31.9%	.	20µM*
Cc1cc(C)cc(N2Cc3ccccc3C2)c1	0.5%	9.1%	11.5%	43.4%	0.8%	-0.4%
Cc1ccc(C)c(NC(=O)CCC(=O)N/N=C/c2ccc[nH]2)c1	?	-12.2%	-16.7%	16.5%	-1.2%	-0.7%
COc1cccc(N2CCN(C(=O)C3CCN(S(=O)(=O)c4cn(C)cn4)CC3)CC2)c1	-0.6%	.	.	.	-2.5%	-0.7%
O=C1CCCC2=C1C(c1ccco1)Nc1ccc3ccccc3c12 (stereo not drawn)	8.3%	14.0%	44.7µM*	21.0%	-2.0%	35.5µM*
Oc1c(C(c2cccc(Cl)c2)N2CCOCC2)sc2nc(-c3ccco3)nn12 (stereo not drawn)	0.0%	.	.	.	0.8%	-1.7%
N#Cc1c(-c2ccc(F)cc2)cc(-c2cccnc2)nc1N	16.3%	-2.6%	26.7%	18.1%	1.3%	?
COCCNc1nc(NCC2CCCCC2)c2sc(-c3ccccc3)cc2n1	2.8%	.	.	.	.	25.1µM*
COc1ccc2[nH]c(C)c(CCNC(=S)Nc3cccc(C)c3C)c2c1	-1.1%	?	29.1%	7.08µM*	0.3%	-7.6%
Oc1cccc(C(=S)N2CCCCC2)c1	-0.2%	-13.6%	22.4µM*	10.0%	1.0%	.
CCc1cccc(NC(=O)CCS(=O)(=O)c2ccc(C)cc2)c1	-1.4%	.	.	.	-0.4%	-1.6%
CCOC(=O)c1c(-c2ccc(C)o2)csc1NC(=S)NC(=O)c1ccc(F)cc1	8.4%	3.16µM*	8.1%	1.78µM*	-3.0%	-2.8%
O=Cc1c2[nH]c3ccccc3c2cc2[nH]c3ccccc3c12	.	16.6%	-4.7%	-14.1%	12.6µM*!	.
COc1cccc([C@@H]2Oc3ccc(Br)cc3C[C@H]2OC(=O)N[C@H](C)C2CCCCC2)c1	.	-6.5%	2.8%	-32.6%	0.0%	.
CC(C)c1cc(-c2cc(C(=O)NCc3ccccc3)on2)nc(NCC2CC2)n1	2.8%	-1.1%	15.5%	-27.6%	1.3%	31.6µM*
COc1ccc(C)cc1NC(=S)NC(C)c1ccc(OC)c(OC)c1 (stereo not drawn)	7.3%	10µM*	-3.4%	2.82µM*	-4.1%	1.7%
COc1ccc(CNC(=O)CSc2ncc3c(n2)-c2cc(Cl)ccc2N(C)S3(=O)=O)cc1	2.0%	.	.	.	3.5%	73.3%
O=C(CN1C(=O)/C(=C/c2ccccc2F)SC1=S)NC1C=CS(=O)(=O)C1 (stereo not drawn)	0.5%	-9.2%	22.4µM*	38.3%	.	.
COc1ccc(-n2c(SCc3ccc([N+](=O)[O-])cc3)nnc2-c2ccc(C)cc2)cc1	0.3%	4.47µM*	2.4%	-3.2%	0.0%	-2.8%
CCSc1nnc(NC(=O)NC(C)(C(F)(F)F)C(F)(F)F)s1	20µM*	-25.4%	23.1%	?	2.6%	1.8%
SMILES	PINK1 modulator	VP16 counter	Sfp inh	RORgamma inh	Epigenetic derep	ClpP mod
Cc1occc1-c1nnc(SCC(=O)N2CCOCC2)n1Cc1ccco1	-0.5%	-5.2%	89.1µM*	14.6%	-4.3%	0.0%
COc1ccc(CCNC(=O)c2ccc(-c3ccc([N+](=O)[O-])cc3Cl)o2)cc1	-3.2%	-1.4%	50.1µM*	17.0%	-0.9%	0.3%
COc1cc(OC)c(OC)cc1CNCCCSc1nnnn1C	-0.7%	.	.	.	-2.4%	1.0%
CCOc1ccc(/C=N/NC(=O)c2ccc(Cn3cc([N+](=O)[O-])cn3)o2)cc1	-1.0%	25.3%	-11.9%	4.4%	-1.8%	-3.3%
COC(=O)c1sccc1NC(=O)/C=C/c1c(Cl)cccc1Cl	1.9%	?	39.8µM*	24.4%	9.6%	25.8%
O=c1[nH]c(Cc2ccc(Cl)cc2)nc2ccccc12	7.3%	-9.8%	5.4%	15.4%	-1.8%	.
O=C(O)c1ccc2c(c1)C(=O)/C(=C\c1ccco1)C2=O	0.6%	3.0%	22.4µM*	-9.4%	0.0%	2.2%
CC(C)(C)OC(=O)[C@H](Cc1ccccc1)NC(=O)c1nc[nH]c1C(=O)NCC(=O)OCc1ccccc1	3.3%	?	14.4%	?	.	1.5%
COc1ccc(/C=N\NC(=O)CCN2CCN(c3ccccc3)CC2)cc1OC	4.2%	-14.8%	5.0%	10.8%	-1.2%	-2.3%
CN(C)/C=C\C(=C/C(=O)C(F)(F)F)Nc1ccccc1Oc1ccccc1	1.3%	-6.0%	44.7µM*	-1.3%	-2.6%	.
Cc1c(C(=O)NCc2ccc(OC(C)C)cc2)sc2ncnc(N(C)C3CCCCC3)c12	1.0%	.	.	.	0.0%	-29.9%
COc1ccc2[nH]c3c(N4CCc5ccccc5C4)ncnc3c2c1	-1.5%	12.6µM*	-13.0%	?	11.5%	1.1%
COc1ccc(C(=O)Nc2cccnc2Sc2ccc(Cl)cc2)cc1	2.3%	21.7%	2.1%	36.4%	1.1%	-6.5%
CCN(CC)CCNC(=O)c1cnn(-c2ncc3c(n2)-c2ccc(OC)cc2CC3)c1C	-0.9%	.	.	.	.	.
COC(=O)Cc1ccc(NC(=S)N2CCN(C)CC2)cc1	1.0%	-6.0%[10 µM]	-14.9%	?	1.3%	.
Nc1ccc(-c2nc3ccc(N)cc3s2)cc1	-0.5%	7.94µM*	-12.9%	?	0.0%	.
CSc1cccc(NC(=O)C2CCCN(S(=O)(=O)c3ccc4c(c3)CCCN4C(C)=O)C2)c1 (stereo not drawn)	-1.2%	.	.	.	0.0%	-3.3%
COCCN(CCOC)Cc1c(O)ccc2c1O/C(=C\c1ccco1)C2=O	0.6%	-5.6%	39.8µM*	16.6%	.	.
